# In ChEMBL document CHEMBL3988442, “University of Dundee, Small-Polar-MMV Screening Library” (2021):
# Hit rate of the full screen: of about 66,000 compounds, about 960 (1.5%) showed an effect of 50% or more. What follows is part of a selection rich in strong results, with near analogues and random picks from the rest.
# System: Trypanosoma brucei
# Experiment: Trypanosoma brucei 72 hour study
# Type: functional, organism-based
# Parameters: scale not given: in the data most compounds retested in dose-response had high values
smiles,measurement,setting,value
CN(C)C(=O)N1CCC2(CC1)CCN(Cc1ccccn1)C2=O.O=C(O)C(F)(F)F,Percent Effect,"30 µM, 30.03 µM",7.411%
C/N=C1/c2cc3cc(OC)ccc3n2CCN1Cc1ccccc1.Cl,Percent Effect,"30 µM, 30.03 µM",62.06%
COc1cccc(-c2ccnc(C3CCNCC3)c2)c1,Percent Effect,"30.3 µM, […]",-11.36%
CC[C@@H](CO)Nc1nccc(-c2c[nH]c3cc(C(=O)OC)ccc23)n1,Percent Effect,"30.3 µM, […]",72.65%
CN(C)C(=O)[C@H]1C[C@H]2OCC[C@H]2N(Cc2ccc3ccccc3n2)C1.O=C(O)C(F)(F)F.O=C(O)C(F)(F)F,Percent Effect,"30.3 µM, […]",-111.9%
CCn1cc(S(=O)(=O)N2CCC(C)Sc3ccccc32)cn1 (stereo unspecified),Percent Effect,"30 µM, 30.03 µM",-33.91%
CCc1c(C)nn2c(O)cc(C3CCN(C(=O)c4cnn(C)c4)C3)nc12 (stereo unspecified),Percent Effect,"30.3 µM, […]",-13.28%
CN1CCN(C(=O)C2CCN(c3cccnn3)C2)CC1 (stereo unspecified),Percent Effect,"30.3 µM, […]",1.766%
Fc1cnc(N2CCCC3(COCCN(c4nccs4)C3)C2)nc1.O=C(O)C(F)(F)F.O=C(O)C(F)(F)F (stereo unspecified),Percent Effect,"30 µM, 30.03 µM",60.81%
Fc1cnc(N2C[C@H]3CCC[C@@]3(COc3ccccn3)C2)nc1.O=C(O)C(F)(F)F.O=C(O)C(F)(F)F,Percent Effect,"30 µM, 30.03 µM",83.95%
CN(C)C(=O)CN1C(=O)C[C@@H]2[C@@H]1CCN2Cc1cccc(C#N)c1.O=C(O)C(F)(F)F,Percent Effect,"30.3 µM, […]",-180.8%
COCCNCc1cc2c(C)cc(C)cc2n2c(=O)n(C)nc12,Percent Effect,"30.3 µM, […]",39.03%
COc1cc(N2CC[C@@H]3O[C@H](C(=O)N(C)C)C[C@@H]32)ncn1.O=C(O)C(F)(F)F,Percent Effect,"30.3 µM, […]",-9.278%
COCCn1cc(NC(=O)NCC(C)N2CCOCC2)cn1 (stereo unspecified),Percent Effect,"30.3 µM, […]",-22.83%
Cc1cc(NC(=O)N2CCOC(C(N)=O)C2)ccc1Br (stereo unspecified),Percent Effect,"30 µM, 30.03 µM",-3.776%
CN(C)C1COC2(CCN(Cc3nccs3)CC2)C1.O=C(O)C(F)(F)F.O=C(O)C(F)(F)F (stereo unspecified),Percent Effect,"30.3 µM, […]",-5.42%
CCc1n[nH]c(C2CN(C(=O)c3cnc(C)cn3)CCO2)n1 (stereo unspecified),Percent Effect,10 µM,-10.87%
Cc1noc(C)c1CN1CCN(CC2CC2)c2ncccc2C1.O=C(O)C(F)(F)F.O=C(O)C(F)(F)F,Percent Effect,"30 µM, 30.03 µM",-2.749%
CNC(=O)C1CCCCN1C(=O)C1CCN(S(C)(=O)=O)CC1 (stereo unspecified),Percent Effect,"30.3 µM, […]",4.842%
Cc1nc(Nc2nncs2)cc(C2CNC2)n1.O=C(O)C(F)(F)F,Percent Effect,"30.3 µM, […]",-21.99%
CC(C)NC(=O)N1CCN(CCn2cccn2)c2ncccc2C1.O=C(O)C(F)(F)F,Percent Effect,"30.3 µM, […]",-82.31%
CN(C)CC(=O)N1CCCC2(CCN(c3ccccc3)C2=O)C1.O=C(O)C(F)(F)F (stereo unspecified),Percent Effect,"30.3 µM, […]",-9.805%
Cc1noc(C)c1CN1C[C@H](OCc2ccncc2)[C@H]2OCCC[C@H]21.O=C(O)C(F)(F)F.O=C(O)C(F)(F)F,Percent Effect,"30 µM, 30.03 µM",3.056%
CN(C)C(=O)[C@@H]1C[C@@H]2[C@@H](CCN2Cc2nccs2)O1.O=C(O)C(F)(F)F,Percent Effect,"30.3 µM, […]",-77.1%
Cn1ccc(CN2CCCC23CCN(Cc2ccccc2F)CC3)n1.O=C(O)C(F)(F)F.O=C(O)C(F)(F)F,Percent Effect,"30.3 µM, […]",-74.92%
O=C(NC1CC1)N1CCOCC2(CCN(Cc3cccs3)C2)C1.O=C(O)C(F)(F)F (stereo unspecified),Percent Effect,"30.3 µM, […]",-9.319%
Cl.c1nn(C2CCCCC2)cc1-c1cncn1CCCN1CCCCC1,Percent Effect,"30.3 µM, […]",-11.05%
Cc1cccc(C(=O)N2CCC3(CCN(c4cnn(C)c4)C3=O)C2)n1.O=C(O)C(F)(F)F (stereo unspecified),Percent Effect,"30 µM, 30.03 µM",-10.65%
CCc1noc(CNc2nc(-c3cccnc3)nc3c2CCNCC3)n1,Percent Effect,"30.3 µM, […]",2.358%
Cl.NC1CCc2nc(-c3cccnc3)nc(Nc3ccc(F)cc3)c2C1 (stereo unspecified),Percent Effect,"30.3 µM, […]",100.3%
CC(O)CNc1nc(-c2cccnc2)nc2c1CCC2 (stereo unspecified),Percent Effect,"30 µM, 30.03 µM",5.601%
CN(CC1CCCO1)c1nc(-c2cccnc2)nc2c1CCNCC2 (stereo unspecified),Percent Effect,"30 µM, 30.03 µM",0.7603%
c1cncc(-c2nc3c(c(NCC4(c5ccncc5)CC4)n2)CCC3)c1,Percent Effect,"30 µM, 30.03 µM",-5.668%
CN(C)c1cccc(C(=O)N2CCCC2c2ncc3c(n2)CCNC3)c1.Cl (stereo unspecified),Percent Effect,"30.3 µM, […]",-32.8%
CNS(=O)(=O)c1ccc(CNC(=O)N2CCOC(C)C2)cc1 (stereo unspecified),Percent Effect,"30.3 µM, […]",-5.397%
Cc1ccc2[nH]c(CNC(=O)C3CC4(CCNCC4)CN3C)nc2c1C (stereo unspecified),Percent Effect,"30 µM, 30.03 µM",-11.35%
CN(Cc1cncnc1)[C@@H]1CN(C(=O)c2ccco2)[C@@H]2CCCO[C@H]12.O=C(O)C(F)(F)F,Percent Effect,"30.3 µM, […]",-35.75%
Cc1nc(Nc2cnccn2)cc(C2CCN(c3ncccn3)C2)n1 (stereo unspecified),Percent Effect,"30.3 µM, […]",26.81%
c1cnc(N2CCCC(c3csc(Nc4cnccn4)n3)C2)nc1 (stereo unspecified),Percent Effect,"30.3 µM, […]",86.19%
CC(=O)N1CCCC1c1csc(Nc2cnccn2)n1 (stereo unspecified),Percent Effect,"30 µM, 30.03 µM",-20%
OCCN1CCC(c2csc(Nc3cnccn3)n2)CC1,Percent Effect,"30.3 µM, […]",6.088%
NC(=O)CN1CCC(c2csc(Nc3cnccn3)n2)CC1,Percent Effect,"30.3 µM, […]",30.88%
c1cnc(Nc2cncc(C3CCCN(c4ncccn4)C3)n2)nc1 (stereo unspecified),Percent Effect,"30.3 µM, […]",-5.193%
COCC(=O)N1CCCC1c1csc(Nc2cnccn2)n1 (stereo unspecified),Percent Effect,"30.3 µM, […]",22.69%
c1cnc(N2CCC(c3csc(Nc4cnccn4)n3)CC2)nc1,Percent Effect,"30.3 µM, […]",69.17%
CCC(=O)N1CCCC1c1csc(Nc2cnccn2)n1 (stereo unspecified),Percent Effect,"30.3 µM, […]",65.49%
